Laboratory results: PubChem BioAssay AID1851 (National Center for Advancing Translational Sciences (NCATS), 2009)
Where “and” joins values, the source holds several entries; their conditions need not be identical. Identical values can stand only once. Screen size: about 16,000 compounds; about 5,700 (36%) were called active. About 24% were inconclusive and are not listed. This is one part of the list. Values without a mark were called inactive. The call rests on the fitted dose curve; in most records, active means well fitted curve in the direction sought with a large enough effect; inconclusive means small, poorly fitted or top-dose-only effect, or effect the other way; inactive means no such curve, though single readings can be large or run the other way.

Molecular target: Cytochrome P450 1A2 (Homo sapiens) (UniProt P05177)
Sequence (P05177 whole entry, looked up): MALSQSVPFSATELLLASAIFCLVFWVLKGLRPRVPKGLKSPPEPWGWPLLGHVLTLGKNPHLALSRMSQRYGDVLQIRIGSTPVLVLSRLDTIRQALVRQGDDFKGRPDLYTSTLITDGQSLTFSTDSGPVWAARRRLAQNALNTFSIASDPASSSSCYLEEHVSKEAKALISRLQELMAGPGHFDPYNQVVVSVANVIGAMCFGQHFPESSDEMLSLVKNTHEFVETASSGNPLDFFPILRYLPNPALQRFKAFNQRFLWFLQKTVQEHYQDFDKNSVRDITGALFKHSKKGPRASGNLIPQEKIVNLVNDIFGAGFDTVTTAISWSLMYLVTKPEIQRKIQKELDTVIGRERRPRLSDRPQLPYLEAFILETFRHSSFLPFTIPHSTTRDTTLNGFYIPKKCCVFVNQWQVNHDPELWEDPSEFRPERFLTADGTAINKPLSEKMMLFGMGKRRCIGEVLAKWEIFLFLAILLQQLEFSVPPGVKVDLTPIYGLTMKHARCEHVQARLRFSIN
Experiment: Cytochrome panel assay with activity outcomes
Settings: recombinant CYP, pro-luciferin dealkylation, luminescence, p450-cyp1a2; series mostly up to 57.1 µM; activity, negative = inhibition: at the top concentration
On the % scale 0 is the no-effect control and ±100 the full control effect.

| Structure (SMILES) | activity, negative = inhibition | AC50 |
| --- | --- | --- |
| O=C(c1ccco1)N1CCC2(CC1)CCN(c1cccc(-c3ccccc3)c1)CC2 | – | 15.8 µM (active) |
| CCCCNC(=O)Cc1coc2ccc3ccccc3c12 | – | 4.47 µM (active) |
| COc1ccc(S(=O)(=O)N2CCc3ccccc3C2)cc1OC | -29.1% | – |
| C/C(=N\NC(N)=O)c1ccc(Cl)cc1 | – | 3.16 µM (active) |
| CCCc1cc2c(cc1NC(=O)c1ccccc1Cl)OCO2 | – | 2.51 µM (active) |
| COc1ccccc1CNc1ncnc2ccc(-c3ccccc3OC)cc12 | – | 1 µM (active) |
| O=C1NC(O)=NC1(c1ccccc1)c1ccccc1 | -12.9% | – |
| CCOC(=O)C1CCN(c2c(NCc3ccc(C(=O)NCCC(C)C)cc3)c(=O)c2=O)CC1 | -20.9% | – |
| CNc1ncnc2c1ncn2[C@@H]1O[C@@H](CO)[C@H](O)[C@@H]1O | -5.83% | – |
| C[C@@H]1/C=C\CC(=O)OC[C@H]2O[C@@H](C=C[C@@H]2O)[C@H](C)/C=C\CC(=O)OC1 | -3.64% [at 11.4 µM] | – |
| O=c1cnc2cnc(OCc3ccccc3)nc2n1Cc1ccc(F)cc1 | – | 12.6 µM (active) |
| O=C(NCc1ccccn1)c1cc(-c2ccccc2Cl)on1 | – | 3.55 µM (active) |
| O=[N+]([O-])c1ccc(N2CCN(Cc3ccccc3)CC2)c(S(=O)(=O)N2CCOCC2)c1 | -0.304% | – |
| Clc1ccc(-c2nnc(CCc3ccccc3)o2)c(Cl)c1 | – | 0.708 µM (active) |
| Cc1ccccc1-c1cncnc1NCc1cccnc1 | – | 15.8 µM (active) |
| COC(=O)[C@@H]1CC[C@H](C)[C@@H](c2ccc(C)cc2)N1C(=O)c1ccc(/C=N\OC[C@@H](O)[C@H]2O[C@H]3OC(C)(C)O[C@H]3[C@@H]2O)cc1 | -5.97% [at 11.4 µM] | – |
| COc1ccc(C(=O)N2CCC3(CC2)CN(C(=O)Nc2cccc(C#N)c2)C3)cc1 | -4.75% | – |
| Nc1[nH]nc2nc3ccccc3nc12 | – | 0.316 µM (active) |
| Cc1nnsc1SC(C)C(=O)O (stereo not given) | 4.28% | – |
| O=C1C[C@@H](O)[C@@H](O)[C@H]2[C@@H]3C(=O)N(C[C@@H]4CCCO4)C(=O)[C@@H]3CC[C@H]12 | -4.6% [at 11.4 µM] and -8.21% [at 11.4 µM] | – |
| O=[N+]([O-])c1ccc(C=Nc2ccc(Cl)cc2Cl)s1 | – | 2 µM (active) |
| O=C(NCCOC(=O)c1ccc(C(=O)OCCNC(=O)c2cccnc2)s1)c1cccnc1 | -9.26% | – |
| CCOC(=O)C1=C(C)Nc2ncnn2C1c1cccnc1 (stereo not given) | -18.6% | – |
| O=c1c2ccc(Cl)cc2nc(-c2cccc(C(F)(F)F)c2)n1O | – | 1.26 µM (active) |
| COc1ccc(C(=O)N2CCC3(CCCN(CC(C)C)C3)CC2)cc1 | -16.6% | – |

| Structure (SMILES) | activity, negative = inhibition | AC50 |
| --- | --- | --- |
| CCn1c(CC(=O)Nc2ccc(C)cc2)nnc1SCC(=O)NCCc1ccccc1 | 12.5% | – |
| C=CC[C@@H]1C=C[C@H](Oc2ccc(C)cc2)[C@H](COC(=O)NCc2cccc3ccccc23)O1 | -8.02% [at 11.4 µM] | – |
| Cc1noc(C)c1C(=O)N1CCC2(CCCN(c3ccccc3)C2)CC1 | 4.79% | – |
| O=C(CSc1nc(-c2ccccc2)nc2ccccc12)Nc1nccs1 | – | 0.158 µM (active) |
| Cc1cccc(NC(=S)NC(=O)c2cccs2)n1 | – | 0.794 µM (active) |
| CCOc1cc(/C=N/NC(=O)CN2CCCCC2)ccc1OCc1ccccc1 | -28.3% | – |
| O=C(Cn1nnc2ccccc21)N1CCCCC1 | -2.49% | – |
| Cc1ccc(SCc2ccc(C(=O)NCc3ccncc3)cc2)cc1 | – | 0.355 µM (active) |
| O=C(c1ccc(CN2CCc3ccccc3C2)cc1)N1CCc2ccccc2C1 | -22.3% | – |
| C/C(CCN1CCc2nc(-c3ccccc3)c(-c3ccccc3)cc2C1)=N\O[C@@H](C)c1cc(-c2c(C)cc(C)cc2C)no1 | 9.44% [at 11.4 µM] | – |
| Cc1ccc(-n2nc(C)c3c2OC(N)=C(C#N)C3c2ccco2)cc1 (stereo not given) | – | 8.91 µM (active) |
| CN(C)S(=O)(=O)Oc1ccccc1C(=O)Nc1cccc(C(F)(F)F)c1 | – | 8.91 µM (active) |
| CC(=O)N1CCC2(CC1)CCN(C(c1ccccc1)c1ccccc1)CC2 | -3.22% | – |
| CS(=O)(=O)Nc1cccc(-c2nc(NCc3cccs3)c3ccccc3n2)c1 | – | 1 µM (active) |
| CC(C)C(NC(=O)OCc1ccccc1)C(=O)O (stereo not given) | -3.1% | – |
| O=C(Cc1ccc2c(c1)CCCC2)Nc1ccccc1Br | – | 11.2 µM (active) |
| COc1cccc(NC(=S)N(CCc2nc3cc(C)c(C)cc3[nH]2)Cc2cccnc2)c1 | – | 14.1 µM (active) |
| Cc1nc2cnc(Oc3ccccc3)nc2n(-c2ccccc2)c1=O | – | 10 µM (active) |
| COc1cccc([C@@H]2Oc3ccc(Br)cc3C(=O)[C@H]2O)c1 | -3.35% [at 11.4 µM] | – |
| O=c1onc(-c2cccs2)n1Cc1ccccc1 | – | 2.24 µM (active) |
| COc1ccccc1CNc1cc(-c2ccccc2OC)ncn1 | – | 2.51 µM (active) |
| O=[N+]([O-])c1ccc([C@@H](Nc2ccccc2)c2ccc3cccnc3c2O)cc1 | -21.3% [at 2.29 µM] | – |
| CCn1c(SCc2ccc(C(=O)Nc3nccs3)cc2)nnc1-c1ccc(NC(C)=O)cc1 | – | 12.6 µM (active) |
| CC[C@@H](c1ccccc1)n1c(=O)n2n(c1=O)[C@H]1[C@H](O)[C@H]3O[C@@H]3/C(=N/OCc3ccccc3)[C@@H]1CC2 | -0.045% [at 11.4 µM] | – |
| COc1ccc(NC(=O)CCSc2cc(C)c3ccccc3n2)cc1 | – | 7.08 µM (active) |
